The record followed here is the supplement of paper PMC10338343.

The test system of the test is MIWI (PIWIL1) piRISC loaded with L1MC piRNA (30 nt). Put plainly: pre-steady-state target cleavage rate (min^-1); MIWI and MILI are mouse PIWI proteins and EfPiwi is from a freshwater sponge; tags in brackets are library labels; higher = faster piRNA-guided slicing of the target. Conditions: guide: L1MC piRNA 5'p-UAACUAAAUACUAUGCAAGCUGUAGGUCCU
In short, it runs like this:
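Cleave-'n-Seq: a transcribed, DNA-blocked target RNA library (0.1 nM) was mixed with 1 nM active affinity-purified piRISC carrying one synthetic guide, with or without 500 nM GTSF1 partner protein, in HEPES–potassium acetate buffer at 33 °C for 0–8 or 0–960 min. Uncleaved targets were sequenced and normalised to depth and to weakly complementary targets. Three trials were pooled, and k3 was capped at 0.0001 min^-1. The pre-steady-state cleavage rate came from a burst-and-steady-state fit.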

The mark [1] stands for this setting: auxiliary factor: 500 nM mouse GTSF1.
[2] abbreviates: auxiliary factor: none (no GTSF1).

± gives the standard deviation. Over roughly 8,200 sequences, “pre-steady-state target cleavage rate” has its median near 0.024; the highest 2% begin near 1.3. The entries come from a sample that favours the highest values as a whole.

As for UCCUGGUACAGCUUGCAUAGUAUUAUGAAA, under setting [1], the “pre-steady-state target cleavage rate” value is 0.119 ± 0.037. As for UCCUGGAUGAGAUUGCAUAGUAUUUAGUUA, the “pre-steady-state target cleavage rate” value was 0.117 ± 0.011 under setting [1] and 0.00369 ± 0.0027 under setting [2]. Consider UGGACGUACAGCUUGGAUAGUAUUUAGUUA, for which the “pre-steady-state target cleavage rate” value under setting [1] was determined as 1.4 ± 0.054 and the “pre-steady-state target cleavage rate” value under setting [2] is 0.0597 ± 0.01. For the sequence UCGACCUACAGCUUGCAUAGAAUUUUCAAA, the “pre-steady-state target cleavage rate” value under setting [1] is 0.369 ± 0.059. Take UCGUCCUUCAGCUUGCAUAGUAUUUAGUUA: the “pre-steady-state target cleavage rate” value under setting [1] turned out to be 1.41 ± 0.038 and the “pre-steady-state target cleavage rate” value under setting [2] was 0.0596 ± 0.01. On to UCGACCUACAGCUUGCAUAGUAUUAUGUAA, for which the “pre-steady-state target cleavage rate” value under setting [1] was found to be 0.228 ± 0.057. As to UGGACCUCAGCUUGCAUAGUAUUUAGUUA, the “pre-steady-state target cleavage rate” value came to 1.43 ± 0.094 under setting [1] and 0.055 ± 0.011 under setting [2]. For UCCUGCUACGAGCUUGCAUAGUAUUUAGUUA, in that order: 0.717 ± 0.073 and 0.0315 ± 0.0066. In the case of UCCUGCUACUCGUUGCAUAGUAUUUAGAAA, the “pre-steady-state target cleavage rate” value under setting [1] is 0.0557 ± 0.014. As to UCGACCUACAGCUUGCAUAGUUAAUAGUUA, the “pre-steady-state target cleavage rate” value is 0.122 ± 0.019 under setting [1] and 0.00697 ± 0.0029 under setting [2]. With AGGACCUACAGGAAGCAUAGUAUUUUCAAA, under setting [1], the “pre-steady-state target cleavage rate” value is 0.132 ± 0.024. For UCCUGGAUCAGGUAGCAUAGUAUUUAGUUA, the “pre-steady-state target cleavage rate” value was determined as 0.0152 ± 0.0033 under setting [1] and 0.00289 ± 0.0022 under setting [2]. For AGGACCUACAGCAUGCAUACUAUUUAGUUA, in that order: 0.39 ± 0.023 and 0.0205 ± 0.0035.

On to UCGACCUACAGCUUGUCAUAGUAUUUAGUUA, for which the “pre-steady-state target cleavage rate” value by setting is: under setting [1], 0.742 ± 0.083; under setting [2], 0.00458 ± 0.0029. The corresponding values for UCCUGGAACAGCUUGCUUAGUAAUUAGUUA are 0.485 ± 0.041 and 0.0141 ± 0.0051. Consider UCCACCUACUGCUUGGAUAGUAUUUAGUUA, for which the “pre-steady-state target cleavage rate” value was determined as 1.14 ± 0.049 under setting [1] and 0.0503 ± 0.0082 under setting [2]. For the sequence UGGACGAUCAGCUUGCAUAGUAUUUAGAAA, the “pre-steady-state target cleavage rate” value by setting is: under setting [1], 0.499 ± 0.048; under setting [2], 0.0141 ± 0.0042.

For the sequence UGGACCUACAGCUUGCUAAGUAUUUAGUUA, the “pre-steady-state target cleavage rate” value runs as follows: under setting [1], 0.2 ± 0.022; under setting [2], 0.00384 ± 0.002. Take UGGACCUACGGCUUGCAUAGUAUUUAGUUA: the “pre-steady-state target cleavage rate” value reads like this: under setting [1], 1.44 ± 0.1; under setting [2], 0.0662 ± 0.013. Consider UCGACCUACAGCUUGCAUAGUUAUUUAGUUA, for which the “pre-steady-state target cleavage rate” value runs as follows: under setting [1], 0.0764 ± 0.016; under setting [2], 0.00495 ± 0.0031. As to UCCUGGUACAGAUUGCAUAGUAUUUAGUUA, the “pre-steady-state target cleavage rate” value by setting is: under setting [1], 0.58 ± 0.071; under setting [2], 0.0178 ± 0.0046. On to UCGUCCUACAGCUUGCAAAGUAUUUAGUUA, for which the “pre-steady-state target cleavage rate” value is 1.3 ± 0.032 under setting [1] and 0.0388 ± 0.0068 under setting [2]. For UGAGACCUACAGCUUGCAUAGUAUUUAGUUA, the “pre-steady-state target cleavage rate” value runs as follows: under setting [1], 1.49 ± 0.1; under setting [2], 0.0826 ± 0.015.

On to UCGACCUACAGGUUGCAAAGUAUUUAGUUA, for which the “pre-steady-state target cleavage rate” value is, setting by setting: under setting [1], 1.33 ± 0.054; under setting [2], 0.0193 ± 0.0046. For the sequence UCCACCUAGCAGCUUGCAUAGUAUUUAGUUA, the “pre-steady-state target cleavage rate” value under setting [1] was determined as 0.833 ± 0.057 and the “pre-steady-state target cleavage rate” value under setting [2] was 0.0454 ± 0.0087. Take UCCACCUAGAGCUUGCUUAGUAUUUAGUUA: the “pre-steady-state target cleavage rate” value runs as follows: under setting [1], 0.549 ± 0.044; under setting [2], 0.0205 ± 0.0044. The corresponding values for UCCUGGAACAGCUUGCAUAGUUUUUUGUUA are 0.197 ± 0.025 and 0.0238 ± 0.0057.

As to UGCACCUACACCUUGCAUAGUAUUUAGUUA, the “pre-steady-state target cleavage rate” value under setting [1] was 0.967 ± 0.059 and the “pre-steady-state target cleavage rate” value under setting [2] is 0.0415 ± 0.0067. Turning to UCCUGGAUGUGCUUGCAUGGUAUUUAGUUA, the “pre-steady-state target cleavage rate” value reads like this: under setting [1], 0.209 ± 0.02; under setting [2], 0.0348 ± 0.0072. Consider UCCUGGAUCAGCUAUGCAUAGUAUUUAGUUA, for which the “pre-steady-state target cleavage rate” value came out at 1.04 ± 0.073 under setting [1] and 0.0161 ± 0.0043 under setting [2]. On to AGGACCUACUGCUUGCAUAGUAUUUAGUUA, for which the “pre-steady-state target cleavage rate” value by setting is: under setting [1], 1.21 ± 0.049; under setting [2], 0.0777 ± 0.012. Turning to UCGACCUACAGCUUGCUAUAGUAUUUAGUUA, the “pre-steady-state target cleavage rate” value under setting [1] is 0.0661 ± 0.018. UGGACCUACAGCUUGCAUAUUAUUUAGUUA: the “pre-steady-state target cleavage rate” value by setting is: under setting [1], 1.71 ± 0.12; under setting [2], 0.0442 ± 0.0088. For UCCUGGAUCAGCUUGCAAACUAUUUAGUUA, in that order: 0.0815 ± 0.0098 and 0.00677 ± 0.003. For UGGAGCCUACAGCUUGCAUAGUAUUUAGUUA, in that order: 1.41 ± 0.1 and 0.0757 ± 0.013. Regarding UCGACCUACUGCUUGCUUAGUAUUUAGUUA, the “pre-steady-state target cleavage rate” value by setting is: under setting [1], 1.52 ± 0.061; under setting [2], 0.031 ± 0.0067. Take UCCUGGAUCAGCUUGCAUAGUAUUUAGUAA: the “pre-steady-state target cleavage rate” value came out at 0.96 ± 0.047 under setting [1] and 0.0287 ± 0.0064 under setting [2]. Regarding UCCUGCACAGCUUGCAUAGUAUUUAGUUA, the “pre-steady-state target cleavage rate” value worked out at 1.34 ± 0.073 under setting [1] and 0.0804 ± 0.018 under setting [2]. For UCCUGGUUCAGCUUGGAUAGUAUUUAGUUA, in that order: 0.791 ± 0.063 and 0.0603 ± 0.014. On to UCGACCUACAUGCUUGCAUAGUAUUUAGUUA, for which the “pre-steady-state target cleavage rate” value runs as follows: under setting [1], 0.913 ± 0.037; under setting [2], 0.0554 ± 0.012. For the sequence UCCUCCUUCAGCAUGCAUAGUAUUUAGUUA, the “pre-steady-state target cleavage rate” value is, setting by setting: under setting [1], 1.01 ± 0.043; under setting [2], 0.0155 ± 0.0034. For UCCUCGUACAGCUUGCAUAGUAUUUAGUUA, the “pre-steady-state target cleavage rate” value came to 1.46 ± 0.043 under setting [1] and 0.0602 ± 0.01 under setting [2]. On to AGGACCUACAGGAUGCAUAGUAUUUAGUUA, for which the “pre-steady-state target cleavage rate” value was 1.06 ± 0.092 under setting [1] and 0.023 ± 0.0047 under setting [2].

In the case of UCCACCUACCGCUUGCAUAGUAUUUAGUUA, the “pre-steady-state target cleavage rate” value is, setting by setting: under setting [1], 1.11 ± 0.05; under setting [2], 0.0544 ± 0.0086. For UGGACCUACUGCAUGCAUAGUAUUUAGUUA, in that order: 1.27 ± 0.08 and 0.0325 ± 0.0061. Turning to UCCUCGAUCAGCUUGCAUAGUAUUUAGAAA, the “pre-steady-state target cleavage rate” value is, setting by setting: under setting [1], 0.422 ± 0.044; under setting [2], 0.00569 ± 0.0022. With AGGACGUACAGCUUGCAUAGUAUUUAGUUA, the “pre-steady-state target cleavage rate” value reads like this: under setting [1], 1.19 ± 0.048; under setting [2], 0.0866 ± 0.014. UGGACCUACAGCUUGCAUAGUUAUUUAGUUA: the “pre-steady-state target cleavage rate” value under setting [1] is 0.0473 ± 0.0076 and the “pre-steady-state target cleavage rate” value under setting [2] is 0.00533 ± 0.0021. Take UGGACCUACAGCUUGCUUAGUAUAUAGUUA: the “pre-steady-state target cleavage rate” value runs as follows: under setting [1], 0.842 ± 0.063; under setting [2], 0.0175 ± 0.0052. With UCCACCUACAGCUUGCAUGGUAUUUAGUUA, the “pre-steady-state target cleavage rate” value came to 1.3 ± 0.061 under setting [1] and 0.0488 ± 0.01 under setting [2]. For UCCUGCUACAGCUUGCAUUGUUUUUAGUUA, the “pre-steady-state target cleavage rate” value by setting is: under setting [1], 0.0845 ± 0.0095; under setting [2], 0.00988 ± 0.0021. Regarding UCCUCCUUCAGCUUGCAUAGUAUUUAGUUA, the “pre-steady-state target cleavage rate” value came out at 1.23 ± 0.036 under setting [1] and 0.0537 ± 0.0085 under setting [2].

For UCGACCAACAGCUUGCAAAGUAUUUAGUUA, the “pre-steady-state target cleavage rate” value under setting [1] stood at 1.29 ± 0.043 and the “pre-steady-state target cleavage rate” value under setting [2] was 0.0448 ± 0.01.

With UCCUGCUACAGCUUGCAAAGUAUUUAGUUA, the “pre-steady-state target cleavage rate” value is 0.619 ± 0.037 under setting [1] and 0.03 ± 0.0055 under setting [2].

In the case of UGGACCUCCAGCUUGCAUAGUAUUUAGUUA, the “pre-steady-state target cleavage rate” value was 1.39 ± 0.054 under setting [1] and 0.08 ± 0.014 under setting [2]. Turning to UGUACCUACAGCUUGCAUAGUAUUUAGUUA, the “pre-steady-state target cleavage rate” value reads like this: under setting [1], 1.34 ± 0.049; under setting [2], 0.0875 ± 0.013. As for UCCUGGAUCAGCUUGCAUAGAAUUUAGUUA, the “pre-steady-state target cleavage rate” value under setting [1] stood at 0.258 ± 0.028 and the “pre-steady-state target cleavage rate” value under setting [2] was determined as 0.0291 ± 0.0088. Consider UGGACCAUACAGCUUGCAUAGUAUUUAGUUA, for which the “pre-steady-state target cleavage rate” value under setting [1] was 1.3 ± 0.066 and the “pre-steady-state target cleavage rate” value under setting [2] worked out at 0.0868 ± 0.013. For UGCACCUACAGCUUGCAUAGUAUUUAGUAA, in that order: 1.17 ± 0.11 and 0.0465 ± 0.0097.

Regarding UCCUGGUACAGCUUGCAUAGUUAUUAGUUA, the “pre-steady-state target cleavage rate” value turned out to be 0.115 ± 0.018 under setting [1] and 0.018 ± 0.0051 under setting [2].
